From publication PMC6212790, “How bacterial xenogeneic silencer rok distinguishes foreign from self DNA in its resident genome”
Over roughly 33,000 sequences, “e-score” has its median near -0.037; the highest 2% begin near 0.34. Shown is part of a subset that was picked to be rich in the highest values.

target: T1, GST-Rok (full length) (Bacillus subtilis subsp. subtilis str. …, UniProt O34857 1-191); test: protein binding microarray; Rok is a gene silencer of Bacillus subtilis; high values mean tight binding; conditions: protein: recombinant; tags: GST (pTH5325, pDEST15-Magic modified); dsDNA, one strand shown
T1 sequence: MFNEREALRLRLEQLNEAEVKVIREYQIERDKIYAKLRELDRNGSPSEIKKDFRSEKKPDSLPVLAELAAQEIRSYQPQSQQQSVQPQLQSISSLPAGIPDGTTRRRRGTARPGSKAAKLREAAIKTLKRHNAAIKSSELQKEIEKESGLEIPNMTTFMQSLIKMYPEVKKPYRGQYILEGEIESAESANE
Outline: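 Every oligonucleotide joins a 25-mer constant primer to a 35-mer variable part drawn from a de Bruijn sequence of order 10, so each non-palindromic 8-mer appears at least 32 times and each palindromic 8-mer 16 times. The preference for every 8-mer is reported as a unitless, rank-based enrichment score (E-score). This score spans 0.5 for the most favored 8-mer to −0.5 for the most disfavored.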

Row | Sequence | binding signal [E-score]
1 | ATAGTTTG | 0.364
2 | AACCCAGG | -0.0972
3 | AGAATAAG | 0.105
4 | AGTTTCCA | 0.18
5 | AGACTGGA | -0.123
6 | ATTTTTGA | 0.0221
7 | GTTATACA | 0.213
8 | CGTCGTTC | -0.0713
9 | AATTGTGG | -0.0645
10 | ACAAACTC | 0.155
11 | AACAGTAG | 0.354
12 | ATAATGTC | 0.175
13 | CTATATAC | 0.341
14 | GATATAAA | 0.33
15 | ATTCTACC | 0.442
16 | GAATTATA | 0.326
17 | GCCCGTAA | -0.148
18 | AATTTACC | 0.296
19 | GTAAGAAA | 0.327
20 | CTGGCTCA | 0.0475
21 | ATCTGGTC | -0.135
22 | AGGTATGC | 0.154
23 | GCCCACTA | 0.00538
24 | CGGTAGTA | 0.342
25 | GTCATAAA | 0.154

Row | Sequence | binding signal [E-score]
26 | TAATGGTA | 0.387
27 | CCGGCAGC | -0.14
28 | GGGCAGCA | -0.184
29 | CCTCTTAC | -0.169
30 | CAGGGTTC | -0.172
31 | GGCTCTAA | 0.0778
32 | GGTACTAA | 0.138
33 | ATCGTTTG | -0.0128
34 | AGTAAATC | 0.262
35 | ATCTACAG | 0.26
36 | AACTACCC | 0.292
37 | CTACAATA | 0.291
38 | CGTAGTTC | 0.255
39 | AATTTGTA | 0.352
40 | GGAGTTTA | 0.0513
41 | GCATGGGC | -0.196
42 | AAATATTG | 0.295
43 | CGACTATA | 0.151
44 | GCAAACCA | -0.161
45 | CAGGCATG | -0.176
46 | CGTTCCAC | -0.021
47 | CTTACAAG | -0.114
48 | CTATATGC | 0.185
49 | AATAAATC | 0.233
50 | CTATTATA | 0.366

Row | Sequence | binding signal [E-score]
51 | CATCGTTC | -0.0505
52 | CAATTGTA | 0.339
53 | CACAAATA | 0.35
54 | CCGCGTCG | 0.0351
55 | CAAGGTCG | -0.126
56 | CAGTAGTA | 0.343
57 | ATAATAAC | 0.312
58 | AGTATAGA | 0.159
59 | ACTCCTAT | 0.122
60 | CGATAGTA | 0.384
61 | ATCGATAG | 0.361
62 | TGGTAAAA | 0.354
63 | GGGAATGA | -0.0881
64 | GCAGGGAA | -0.158
65 | ATTATTAA | 0.0696
66 | ATAGATTC | 0.374
67 | CTAAGCAG | -0.152
68 | GGAAACTA | 0.362
69 | AGATATCC | -0.0591
70 | CAAACAAC | 0.00627
71 | CTAGAAAC | 0.3
72 | TATACACA | 0.2
73 | ACGGTATA | 0.252
74 | TCGCACAA | 0.0863
75 | AGACGCAA | -0.089

Row | Sequence | binding signal [E-score]
76 | GTTATAGA | 0.11
77 | AATAGATG | 0.261
78 | CGACTACG | -0.0988
79 | TAATTAAA | 0.259
80 | CTACATGA | 0.347
81 | CGTATGGA | 0.128
82 | GTCGCTAA | 0.16
83 | ACTCACTA | 0.177
84 | AATTTACT | 0.384
85 | ACACTAGT | 0.32
86 | GAAATGTA | 0.351
87 | CGAACGTA | 0.0863
88 | ATATACGA | 0.23
89 | AGTAGCTC | 0.0983
90 | ACAGCATG | 0.0491
91 | CCATATTA | 0.165
92 | CAAACTCC | -0.0836
93 | CAGTTATA | 0.288
94 | ACATAAAC | 0.257
95 | TAAATGTA | 0.411
96 | AAGCGCAG | -0.165
97 | AAAAGTTC | 0.114
98 | ACACTACG | -0.0357
99 | GCCTACAA | 0.107
100 | CCAAATAG | -0.0889

Row | Sequence | binding signal [E-score]
101 | AAACTAAC | 0.233
102 | AATATTGG | 0.103
103 | GACTATTA | 0.157
104 | TACGAGAA | 0.113
105 | ACTTCACT | 0.0809
106 | CATATATC | 0.25
107 | CTTCTACC | 0.327
108 | AAAATAGC | 0.179
109 | AGATATAT | 0.395
110 | CTATATTA | 0.384
111 | CCAAAATA | 0.164
112 | AGTATTTA | 0.344
113 | GATAGTAC | 0.18
114 | AGAGGTGA | -0.164
115 | CGGCGGCA | -0.198
116 | CGAGTTTC | 0.0534
117 | AATAAACG | 0.0748
118 | ACAAAATC | -0.0365
119 | ACTAAAAA | 0.21
120 | GTTCTTAA | 0.122
121 | GACCAAGA | 0.0064
122 | GATCGAAA | -0.0281
123 | ATTAGGCC | -0.131
124 | CTGTACAA | 0.0838
125 | AATTAATA | 0.256

Row | Sequence | binding signal [E-score]
126 | CCTGTTGA | -0.00587
127 | TACTACCA | 0.386
128 | GAATATTC | 0.417
129 | AGAAACTG | 0.12
130 | CTCTACTA | 0.216
131 | AACTACCG | 0.417
132 | AATACCTA | 0.267
133 | ATATACTA | 0.409
134 | AAAGTCGC | 0.0343
135 | ATGGGCCG | -0.146
136 | AGCAAAAG | -0.151
137 | AATTTTAC | 0.355
138 | ATAGTATA | 0.278
139 | AACCGTAG | 0.0498
140 | ATTAACTG | 0.14
141 | AACTATTA | 0.431
142 | CAGCTACA | 0.0906
143 | AGTAGCCA | -0.0245
144 | GTTGAGGA | -0.0613
145 | AGTCATAC | 0.018
146 | AGTACGCC | -0.149
147 | AAGTTGAT | 0.0883
148 | AAGTGAGC | -0.093
149 | ATGATAGC | 0.179
150 | CTTACCAC | 0.00163

Row | Sequence | binding signal [E-score]
151 | AACATTAC | 0.214
152 | TCAAGTAA | 0.154
153 | CCTATCAA | 0.161
154 | ATAGTCTA | 0.0771
155 | TATAGTAA | 0.389
156 | GTAGAAAC | 0.427
157 | CTAGTAAC | 0.303
158 | AGGTGCCA | -0.0282
159 | ATTAATGG | 0.0209
160 | GCTGGAGA | -0.105
161 | CATTAATC | 0.219
162 | CGGTAATA | 0.372
163 | AGATAACA | 0.241
164 | CAACTTTC | 0.15
165 | AGATCTAG | 0.167
166 | AAACCTAA | 0.124
167 | CCATATCC | -0.0185
168 | GTAACTAA | 0.304
169 | GTTATATA | 0.296
170 | ATACATAT | 0.399
171 | GGCTAGAA | -0.0986
172 | ATAGATAT | 0.374
173 | ATGTAAAT | 0.376
174 | AGAATCTC | 0.0678
175 | CATATCGA | 0.0224

Row | Sequence | binding signal [E-score]
176 | AAGTCCGC | -0.0838
177 | GTTAAGTA | 0.191
178 | GCATGCTA | 0.111
179 | AGACTGTC | 0.0207
180 | TAGTACCA | 0.166
181 | GACTACAA | 0.12
182 | ACCTAGGG | -0.142
183 | TATATATA | 0.477
184 | AATAGAAA | 0.371
185 | CAATAATC | 0.0735
186 | CAATGTAC | 0.263
187 | CTAGGTCA | -0.0595
188 | GCATACTA | 0.325
189 | AAGTCTGG | -0.0136
190 | AATACTAA | 0.37
191 | ATGGTAGA | 0.444
192 | AAGCCTGA | -0.131
193 | ATAATTCC | 0.213
194 | CTATAGAG | 0.0607
195 | TCGGTAGA | 0.231
196 | AGAGTCGA | -0.0761
197 | ACCGCACT | 0.0535
198 | AGCCCTAA | -0.164
199 | AGCGGTAC | -0.166
200 | CCTAGTAG | 0.233

Row | Sequence | binding signal [E-score]
201 | ACTGCTAG | -0.0701
202 | GAACTATA | 0.289
203 | CTAAAAAC | 0.082
204 | ATGTACCC | 0.0665
205 | GATATCTA | 0.4
206 | ACACAAGC | -0.0939
207 | CACAGTAG | 0.0684
208 | ATGTACCA | 0.342
209 | GGATTCAC | -0.0831
210 | CATATATG | 0.343
211 | ACCACAAG | -0.065
212 | GAAACTAC | 0.469
213 | ACCTTCAG | -0.119
214 | ATGTAGAA | 0.423
215 | ATGCTATA | 0.339
216 | CCTACCTC | 0.0499
217 | GCGATAAA | 0.182
218 | AGTCTCTA | 0.0503
219 | CTTAACTA | 0.313
